Screening results deposited in PubChem BioAssay by National Center for Advancing Translational Sciences (NCATS).
ALOX15B inhib: 15-hLO-2 (ALOX15B) enzyme inhibition. actives 0.56% (n = 110,000). O15296. purified 15hLO-2, xylenol orange hydroperoxide absorbance. Potency, µM (top dose mostly 57.1 µM), most hits filed as inhibitors; further: nearly all actives have a fitted effect of over 60% in size
Target sequence (O15296 whole entry, looked up): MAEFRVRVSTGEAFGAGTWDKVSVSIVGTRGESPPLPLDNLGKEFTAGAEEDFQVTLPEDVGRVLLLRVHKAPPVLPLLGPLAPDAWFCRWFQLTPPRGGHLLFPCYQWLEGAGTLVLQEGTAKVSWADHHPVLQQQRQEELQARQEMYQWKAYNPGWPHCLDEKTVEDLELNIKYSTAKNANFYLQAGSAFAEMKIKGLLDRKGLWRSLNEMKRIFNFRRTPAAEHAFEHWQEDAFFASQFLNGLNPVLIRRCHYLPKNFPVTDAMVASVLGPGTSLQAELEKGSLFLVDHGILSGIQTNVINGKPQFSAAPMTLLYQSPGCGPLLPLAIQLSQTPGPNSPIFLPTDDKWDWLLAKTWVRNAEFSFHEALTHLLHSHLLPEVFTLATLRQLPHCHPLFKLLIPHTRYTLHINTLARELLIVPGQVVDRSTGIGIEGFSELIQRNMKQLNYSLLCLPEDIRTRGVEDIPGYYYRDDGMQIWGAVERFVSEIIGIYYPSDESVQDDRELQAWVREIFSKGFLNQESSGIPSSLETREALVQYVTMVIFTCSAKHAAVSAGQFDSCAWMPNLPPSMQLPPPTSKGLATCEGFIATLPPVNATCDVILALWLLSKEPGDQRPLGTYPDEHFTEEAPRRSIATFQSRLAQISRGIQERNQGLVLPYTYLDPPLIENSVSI
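Purified human 15hLO-2 (50 nM final) preincubated with compounds 15 min at room temperature in 25 mM Hepes pH 7.5, 0.01% Triton X-100, then 45 uM arachidonic acid added for 90 min; hydroperoxide detected via ferrous/xylenol orange, 573/405 nm absorbance ratio.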
ALOX12 inhib: blocks human 12-lipoxygenase activity; P18054; purified 12-hLO, xylenol orange hydroperoxide absorbance; Potency, µM (top dose mostly 57.1 µM), most hits filed as inhibitors; actives 0.12% (n = 150,000); further: nearly all actives have a fitted effect of over 55% in size
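Purified human 12hLO (150 nM), preincubated 15 min with compound, then 40 uM arachidonic acid for 30 min, room temperature, Hepes pH 7.0 with 0.01% Triton X-100. Hydroperoxide detected by ferrous iron/xylenol orange; 573/405 nm absorbance ratio gives reaction progress.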
Hits are given with their value; - = inactive; ? = inconclusive; . = not tested or not shown; [ ] = another dose, or the depositor's remark. Only a selection was taken, and hits are over-represented in it overall. The call rests on the fitted dose curve; in most records, active means well fitted curve in the direction sought with a large enough effect; inconclusive means small, poorly fitted or top-dose-only effect, or another doubt; inactive means no such curve, though single readings can be large; an effect the other way counts as inactive or inconclusive.

SMILES	ALOX15B inhib	ALOX12 inhib
CC(C)N(CCC(=O)c1ccc2ccccc2c1)Cc1ccccc1	13µM	?
OC[C@@H]1O[C@@H](n2cnc3c(NC4CCCC4)ncnc32)[C@@H](O)[C@H]1O	-	-
O=C(O)C[C@@H]1CCCc2ccccc2[C@H]1O	-	-
COc1ccc(N2CSC3=C(C#N)C(c4ccc(OC)c(OC)c4)CC(=O)N3C2)c(OC)c1 (stereo not given)	?	-
C#CCCOC(=O)N1C2=NC(C(=O)OC)=C(C(=O)OC)[C@@H]3N(CC#CC)c4ccccc4[C@]23C[C@H]1C(=O)OC	.	-[11.4 µM]
CC[n+]1c(/C=C2\C=C(C)CC(C)(C)C2)sc2ccccc21	25µM	-
O=C1CC(c2nc3ccccc3[nH]2)CN1c1ccccc1 (stereo not given)	-	-
Cc1ccc(-c2ccc(/C=C3\C(=O)ON=C3c3ccccc3)o2)c([N+](=O)[O-])c1	4µM	-
COc1ccc(NC(=O)CSc2ccc3c4c(cccc24)C(=O)c2ccccc2-3)cc1	16µM	-
CN1CCc2c(cc(O)c(O)c2Cl)[C@H](c2cccc(Cl)c2)C1	?	-
CCc1cc(-c2n[nH]c(=S)n2C(C)c2ccccc2)cs1 (stereo not given)	-	15.8µM
OC(CNCc1ccccc1)Cn1ccc2ccccc21 (stereo not given)	.	-
COC(=O)C1=C(C)Nc2ccc(C)cc2S1	6.3µM	-
CCn1c2ccccc2c2cc(NC(=O)c3ccc(Br)o3)ccc21	3.16µM	-
CN(C)c1ccc(N2CN=C3SCC(=O)N3C2)cc1	15.8µM	-
CCC(=O)N1C2=C(c3ccccc3[C@@H]1CC(=O)Nc1ccc3ccccc3c1)[C@@H]1C(=O)N(c3ccccc3)C(=O)[C@@H]1[C@H](C)C2	.	-[11.4 µM]
CCNS(=O)(=O)c1ccc(C)cc1	-	-
COc1ccc(OC)c(S(=O)(=O)Nc2ccc(O)c3ccccc23)c1	16µM	-
Cc1nc2cnc(N3CCOCC3)nc2n(CCc2ccccc2)c1=O	-	.
CN(C)c1ncc2nc(-c3ccc(Cl)cc3)c(=O)n(Cc3cccs3)c2n1	-	.
N#C/C(=C/c1ccc(N2CCCCC2)o1)c1cccc(F)c1	10µM	-
COC(=O)C1=C(C(=O)OC)[C@@H]2N(Cc3ccccc3)c3ccccc3[C@@]23C[C@@H](C(=O)OC)N(S(=O)(=O)c2ccc(C)cc2)C3=N1	.	-[11.4 µM]
COC(=O)C1=C(C)NC(C)=C(C(=O)OCCNCc2ccccc2)C1c1cccc([N+](=O)[O-])c1 (stereo not given)	-[0.0915 µM]	-[0.00818 µM]
COC(=O)C1=C(C(=O)OC)[C@@H]2N(C)c3ccccc3[C@@]23C[C@@H](C(=O)OC)N(S(=O)(=O)c2ccc([N+](=O)[O-])cc2)C3=N1	.	-[11.4 µM]
CCc1cccc(NC(=O)CSC2=NS(=O)(=O)c3ccccc32)c1	5µM	-
SMILES	ALOX15B inhib	ALOX12 inhib
CCOc1cccc(CNCCO)c1OCc1ccc(Cl)cc1Cl	.	-
Nc1ccc(-c2ccc(N)c(O)c2)cc1O	-	-
CCCCSc1nc2c(cc1C#N)CCC2	-	-
CN1C[C@@H](C(=O)N[C@]2(C)O[C@]3(O)[C@H]4CCCN4C(=O)[C@H](Cc4ccccc4)N3C2=O)C[C@H]2c3cccc4[nH]cc(c34)C[C@@H]21	-	-
CCCCC/C=C\C/C=C\CCCCCCCC(=O)NCCc1ccc(O)c(O)c1	.	-
Cc1ccc2nc(/C(C#N)=C\c3ccc(N4CCOCC4)o3)[nH]c2c1	.	-
C=CCNC(=O)N1CCc2nc(-c3ccccc3)c3c(c2C1)CO[C@@H](C)C3	.	-[11.4 µM]
CCc1cccc(NC(=O)CSCc2cc(=O)[nH][nH]2)c1	-	-
COc1ccc(-c2nc(-c3ccccc3)oc2NC(C)C)cc1	.	-
COCC(=O)N1CCc2nc(-c3ccccc3)c3c(c2C1)CO[C@@H](C)C3	.	-[11.4 µM]
CCC(=O)CCC(=O)c1ccc2ccccc2c1	.	-
CCOc1ccc(C2C(C#N)=C(N)SC(N)=C2C#N)c(OCC)c1	-[11.4 µM]	-
c1ccc2c[n+](CCCC[n+]3ccc4ccccc4c3)ccc2c1	-[11.4 µM]	-[11.4 µM]
O=C1C(=O)N(Cc2ccc(Cl)c(Cl)c2)c2ccccc21	7.94µM	?
Oc1ccc(/C=C\c2cc(O)cc(O)c2)cc1	-	-
COc1ccc(C2CC(=O)N3CN(c4ccc(C)c(Cl)c4)CSC3=C2C#N)cc1OC (stereo not given)	25µM	?
COc1cc(N=c2ssnc2Cl)cc(OC)c1	?	10µM
Cc1ccc(N(CC(=O)N/N=C/c2cc(C)n(-c3ccccc3)c2C)S(C)(=O)=O)c(C)c1	-	-
CCOC(=O)Cc1csc(NC(=O)NC2(C(F)(F)F)Oc3ccc(Cl)cc3O2)n1 (stereo not given)	?	-
Cc1ccc(N2C(=O)/C(=C\c3ccco3)SC2=S)cc1	?	7.9µM
COC(=O)C1(C(=O)OC)Cc2conc2[C@H]1c1ccccc1	.	-
Oc1c(Cl)cc(Cl)cc1Sc1cc(Cl)cc(Cl)c1O	6.3µM	?
O=C(O)c1c(Cl)c(Cl)c(Cl)c(Cl)c1-c1c2cc(I)c(=O)c(I)c-2oc2c(I)c(O)c(I)cc12	7.94µM	?
CCN1CCN(c2nc3ccccc3nc2C(C#N)S(=O)(=O)c2ccc(C)cc2)CC1 (stereo not given)	-	-
COc1cc(N2CCCC2)c(OC)cc1/C=C(/C#N)c1ccc(Br)cc1	-	-
SMILES	ALOX15B inhib	ALOX12 inhib
CCN(CC)c1ccc(/C=N/NC(=S)NCc2ccccc2)cc1	?	25.1µM
O=C(O)C(Cc1ccccc1)N1C(=O)/C(=C/c2ccccc2)SC1=S (stereo not given)	.	-
CCCCCCc1cc2cc(-c3nnc(-c4ccccc4O)o3)c(=O)oc2cc1O	25.1µM	-
CNC(=O)[C@@H]1O[C@@H](n2cnc3c(NCc4cccc(I)c4)ncnc32)[C@H](O)[C@@H]1O	-	-
CCn1c2ccccc2c2cc(NC(=O)c3cc(OC)cc(OC)c3)ccc21	.	-
CCOc1cccc(CNc2ccc(O)cc2)c1OCc1ccc(Cl)cc1Cl	1.6µM	?
O=C(NCCc1ccccc1)C(=O)NC1CCCCC1	-	-
CC(C)(C)c1onc(OCP(=O)(O)O)c1C[C@@H](N)C(=O)O	-	-
N#CC1=C2SCN(Cc3ccco3)CN2C(=O)CC1c1ccccc1F (stereo not given)	?	-
CCCCC/C=C\C/C=C\C/C=C\C/C=C\CCCC(=O)C(F)(F)F	?	-[0.00818 µM]
COc1ccc(-c2nc3c(c4c2C[C@H](c2ccccc2)OC4)CN(C(=O)Nc2cccc(C#N)c2)CC3)c(C)c1	.	-[11.4 µM]
CC(C)NS(=O)(=O)c1ccc(NC(=S)NC(=O)c2ccc(-c3ccccc3)cc2)cc1	20µM	?
CC(C)[C@@H](CC(=O)N[C@@H]1CCNC[C@H]1C(=O)N[C@H](CC(=O)N[C@@H](CCC(=O)O)CC(=O)O)Cc1c[nH]c2ccccc12)NC(=O)C[C@H](CO)NC(=O)[C@@H]1CNCC[C@H]1N	.	-
O=C1c2ccccc2C(=O)C1(O)O	25µM	?
COc1ccc2[nH]cc(CCNc3ncncc3-c3ccccc3C)c2c1	-	.
CCCCC/C=C\C\C=C/C=C/C=C/[C@@H](SCC(N)C(=O)NCC(=O)O)[C@@H](O)CCCC(=O)O (stereo not given in full)	.	-
O=c1c2ccccc2sn1-c1ccc(S(=O)(=O)N2CCCC2)cc1	0.398µM	?
